From PubChem BioAssay (NCI)
This is part of a sample that, as a whole, favours compounds with a hit. Of some 83,000 tested, about 20% had one in any assay.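 For each line, cells grew in 96-well plates with the test compound present at a single concentration for 48 hours.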 Active and inactive are the calls of the source. How the source made its calls: active means growth percent below 10; inactive means the rest.

Experiments:
Test in all cases: NCI-60 one-dose screen, 48 h (100 = growth as untreated, 0 = no growth, -100 = all killed)
Settings in all cases: 10 µM
T-47D breast = test system: T-47D breast
BT-549 breast = test system: BT-549 breast
MDA-MB-435 melanoma = test system: MDA-MB-435 melanoma
SW-620 colon = test system: SW-620 colon
MCF7 breast = test system: MCF7 breast
HCT-116 colon = test system: HCT-116 colon
HCC-2998 colon = test system: HCC-2998 colon
KM12 colon = test system: KM12 colon

Measured: growth

Nc1nc(SCC#CCCl)c2[nH]cnc2n1
inactive: T-47D breast 37.2% | BT-549 breast 44.8% | MDA-MB-435 melanoma 46.7% | SW-620 colon 40.8% | MCF7 breast 34.6% | HCT-116 colon 39% | HCC-2998 colon 100% | KM12 colon 60.6%

CC(=O)[C@H]1CC[C@H]2[C@@H]3CC[C@@H]4CC=C(C=O)C[C@]4(C)[C@H]3CC[C@]12C
inactive: T-47D breast 85.6% | BT-549 breast 85.8% | MDA-MB-435 melanoma 97.3% | SW-620 colon 106% | MCF7 breast 81.1% | HCT-116 colon 87% | HCC-2998 colon 89.5% | KM12 colon 104%

COc1cccc(C(=O)NNc2nc(N3CCOCC3)nc(N3CCN(C(c4ccccc4)c4ccccc4)CC3)n2)c1
inactive: T-47D breast 59.2% | BT-549 breast 87.9% | MDA-MB-435 melanoma 96.8% | SW-620 colon 96.5% | MCF7 breast 79.8% | HCT-116 colon 85.4% | HCC-2998 colon 100% | KM12 colon 77.7%

NC1CCC(Nc2nc(NCc3cc(Cl)ccc3O)c3ncn(C4CCCC4)c3n2)CC1 (stereo unspecified)
active: T-47D breast -28% | BT-549 breast -21.2% | MDA-MB-435 melanoma -43.9% | SW-620 colon 3.11% | MCF7 breast -58.9% | HCT-116 colon -17.6% | HCC-2998 colon -39.5% | KM12 colon 1.98%

Cc1ccc(-n2nnc3c(sc4ccccc43)c2=O)cc1
active: HCT-116 colon 3.11%
inactive: T-47D breast 64.2% | BT-549 breast 81.4% | MDA-MB-435 melanoma 59% | SW-620 colon 58.6% | MCF7 breast 81.2% | HCC-2998 colon 70.8% | KM12 colon 25.3%

CCCCCCN=C(N)CCCCCCCCCCC(N)=NCCCCCC
inactive: T-47D breast 12.2% | BT-549 breast 39.4% | MDA-MB-435 melanoma 38.9% | SW-620 colon 22.4% | MCF7 breast 14.9% | HCT-116 colon 16.5% | HCC-2998 colon 35.7% | KM12 colon 34.8%

COc1cc(-c2cc(-c3ccc(C)cc3)nc3nc(N)[nH]c(=O)c23)ccc1Oc1ccnc2cc(Cl)ccc12
inactive: T-47D breast 69.6% | BT-549 breast 112% | MDA-MB-435 melanoma 85.3% | SW-620 colon 98.2% | MCF7 breast 51.2% | HCT-116 colon 88.8% | HCC-2998 colon 79.5% | KM12 colon 67%

COc1ccc2nc(C)cc(Nc3ccc(Cl)cc3)c2c1
inactive: T-47D breast 102% | BT-549 breast 103% | MDA-MB-435 melanoma 108% | SW-620 colon 106% | MCF7 breast 89% | HCT-116 colon 101% | HCC-2998 colon 107% | KM12 colon 107%

COC1OC2COC(c3ccccc3)OC2C(=O)C1NC(=O)c1ccccc1 (stereo unspecified)
inactive: T-47D breast 98.6% | BT-549 breast 107% | MDA-MB-435 melanoma 96.4% | SW-620 colon 88.2% | MCF7 breast 99.6% | HCT-116 colon 99% | HCC-2998 colon 92.9% | KM12 colon 96.7%

COc1ccc(C2C=C(c3ccc(Cl)c(Cl)c3)N=C3SC(C)=CN32)cc1OC (stereo unspecified)
inactive: T-47D breast 64% | BT-549 breast 89.1% | MDA-MB-435 melanoma 69.4% | SW-620 colon 85.7% | MCF7 breast 72.8% | HCT-116 colon 48.8% | HCC-2998 colon 77.8% | KM12 colon 57%

CCCCNC(=O)Oc1ccc(/C(=C(\C)c2ccc(OC)cc2)c2ccc(OCCN3CCCCC3)cc2)cc1
inactive: T-47D breast 32.4% | BT-549 breast 52% | MDA-MB-435 melanoma 59.8% | SW-620 colon 40.5% | MCF7 breast 24.2% | HCT-116 colon 29.4% | HCC-2998 colon 72.8% | KM12 colon 45.4%

Nc1c(C(=O)Nc2ccccc2F)sc2nc3c(cc12)C(=O)CCC3
active: MDA-MB-435 melanoma -25.9%
inactive: T-47D breast 40.2% | BT-549 breast 59.8% | SW-620 colon 30% | MCF7 breast 22.9% | HCT-116 colon 32% | HCC-2998 colon 43.8% | KM12 colon 24.6%

FC(F)(F)c1ccc(-c2nc(-c3nc4cc(Cl)c(Cl)cc4[nH]3)c3ccccn23)cc1
inactive: T-47D breast 61.6% | BT-549 breast 88.2% | MDA-MB-435 melanoma 73.4% | SW-620 colon 80% | MCF7 breast 48% | HCT-116 colon 33.8% | HCC-2998 colon 83% | KM12 colon 52.8%

COc1ccccc1S(=O)(=O)Nc1ccc2c(c1)CN(C)C(=O)N2
inactive: T-47D breast 31.4% | BT-549 breast 101% | MDA-MB-435 melanoma 34.2% | SW-620 colon 59.4% | MCF7 breast 21.5% | HCT-116 colon 49.7% | HCC-2998 colon 64.4% | KM12 colon 45%

COc1cc2nc(Sc3sc(N)nc3C)n(-c3ccc(Oc4ccccc4)cc3)c(=O)c2cc1OC
inactive: T-47D breast 77.3% | BT-549 breast 71.3% | MDA-MB-435 melanoma 93.3% | SW-620 colon 81.2% | MCF7 breast 74.4% | HCT-116 colon 47.4% | HCC-2998 colon 80.4% | KM12 colon 93.5%

CNC(=O)c1cc(Oc2ccc(NC(=O)Nc3ccc(Cl)c(OC4CCCCC4)c3)c(F)c2)ccn1
inactive: BT-549 breast 72.6% | MDA-MB-435 melanoma 45.3% | SW-620 colon 62.9% | MCF7 breast 27.8% | HCT-116 colon 11.9% | HCC-2998 colon 82.6% | KM12 colon 26.2%
active: T-47D breast 5.13%

COc1ccc(-c2n/c(=C\c3c(O)[nH]c4ccccc34)cc3c2=Nc2ccccc2-3)cc1
active: MDA-MB-435 melanoma 4.87% | SW-620 colon -6.59% | MCF7 breast -22% | HCT-116 colon -87.3% | KM12 colon 5.41%
inactive: T-47D breast 84.8% | BT-549 breast 78.4% | HCC-2998 colon 17.8%

COCc1cc2c(cc1Br)OCO2
inactive: T-47D breast 98.4% | BT-549 breast 105% | MDA-MB-435 melanoma 108% | SW-620 colon 103% | MCF7 breast 96.4% | HCT-116 colon 98.6% | HCC-2998 colon 95.9% | KM12 colon 104%

C[C@]12CC[C@H]3[C@@H](CCC4=CC(=O)CC[C@@]43C)[C@@H]1CC[C@@H]2c1csc(N)n1
inactive: T-47D breast 24.8% | BT-549 breast 34.2% | MDA-MB-435 melanoma 55.5% | SW-620 colon 56.9% | MCF7 breast 26% | HCT-116 colon 32.7% | HCC-2998 colon 45.8% | KM12 colon 50.8%

CCOc1nc(-c2ccccc2)cc2c(O)c(C(=O)NCCCO)[nH]c(=O)c12
inactive: T-47D breast 97.4% | BT-549 breast 97.6% | MDA-MB-435 melanoma 94.9% | SW-620 colon 96.4% | MCF7 breast 90.3% | HCT-116 colon 98.9% | KM12 colon 99.1%

Oc1cc(O)c(Br)cc1Br
inactive: T-47D breast 90.2% | BT-549 breast 93.8% | MDA-MB-435 melanoma 101% | SW-620 colon 105% | MCF7 breast 91.3% | HCT-116 colon 97.3% | HCC-2998 colon 94.6% | KM12 colon 101%

COCCOC(=O)NC(=O)Nc1ccc(C(=O)c2ccc(Cl)cc2)cc1
active: MDA-MB-435 melanoma 6.97%
inactive: T-47D breast 16.5% | BT-549 breast 37.8% | SW-620 colon 30.4% | MCF7 breast 19.5% | HCT-116 colon 30.5% | HCC-2998 colon 47.3% | KM12 colon 29%

CC(=O)CS(C)(=O)=O
inactive: T-47D breast 109% | BT-549 breast 109% | MDA-MB-435 melanoma 106% | SW-620 colon 102% | MCF7 breast 105% | HCT-116 colon 107% | HCC-2998 colon 102% | KM12 colon 114%

Cc1cc(=O)oc2cc(OCc3cn(CC(O)CO)nn3)ccc12 (stereo unspecified)
inactive: T-47D breast 86.8% | BT-549 breast 97.5% | MDA-MB-435 melanoma 116% | SW-620 colon 74% | MCF7 breast 109% | HCT-116 colon 98.8% | KM12 colon 111%

Brc1ccc(-c2cn3ccnc3c(-c3ccc(Br)cc3)n2)cc1
active: MDA-MB-435 melanoma 3.08%
inactive: T-47D breast 37.2% | BT-549 breast 17.6% | SW-620 colon 25.4% | MCF7 breast 22% | HCT-116 colon 30% | HCC-2998 colon 60.2% | KM12 colon 34.6%

COc1cc(CSc2nc3ccc(Cl)cc3c(=O)n2-c2ccccc2)cc(OC)c1OC
inactive: T-47D breast 71% | BT-549 breast 92.8% | MDA-MB-435 melanoma 24.4% | SW-620 colon 79.7% | MCF7 breast 76.9% | HCT-116 colon 61.8% | HCC-2998 colon 80% | KM12 colon 49.8%

Cc1cc2cc3c(=O)[nH]c(=O)cc-3n(CC(O)C(O)C(O)CO)c2cc1C (stereo unspecified)
inactive: T-47D breast 95.1% | BT-549 breast 104% | MDA-MB-435 melanoma 104% | SW-620 colon 89.8% | MCF7 breast 101% | HCT-116 colon 101% | HCC-2998 colon 109% | KM12 colon 108%

COc1cc(C2c3cc4c(cc3C(O)C(CO)C2CO)OCO4)cc(OC)c1OC (stereo unspecified)
active: MDA-MB-435 melanoma -53.1%
inactive: T-47D breast 45.7% | BT-549 breast 58.7% | SW-620 colon 19.6% | MCF7 breast 17.5% | HCT-116 colon 23.1% | HCC-2998 colon 40.9% | KM12 colon 16.1%

CCOC(=O)/C(C#N)=C(/C)C1CC1
inactive: T-47D breast 103% | BT-549 breast 107% | MDA-MB-435 melanoma 106% | SW-620 colon 108% | MCF7 breast 101% | HCT-116 colon 110% | HCC-2998 colon 112% | KM12 colon 106%

C=CCOc1ccc2c(c1)CC[C@@H]1[C@@H]2CC[C@]2(C)C(=O)/C(=N/O)C[C@@H]12
inactive: T-47D breast 22.7% | BT-549 breast 28.6% | MDA-MB-435 melanoma 61.6% | SW-620 colon 42.5% | MCF7 breast 44.2% | HCT-116 colon 12.2% | HCC-2998 colon 27% | KM12 colon 61.6%

COc1ccc(N2CCN(c3nc(-c4ccccc4)c(C#N)c(=O)[nH]3)CC2)cc1
inactive: T-47D breast 85.7% | BT-549 breast 93.6% | MDA-MB-435 melanoma 111% | SW-620 colon 113% | MCF7 breast 93.9% | HCT-116 colon 89.9% | HCC-2998 colon 99.8% | KM12 colon 96.8%

CC(C)C[C@H](NC(=O)Cn1ccc(Nc2ccccc2)cc1=O)B(O)O
active: T-47D breast -4.25% | BT-549 breast 9.01% | MDA-MB-435 melanoma -85.4% | HCT-116 colon -6.59% | HCC-2998 colon 9.37%
inactive: SW-620 colon 15% | MCF7 breast 28.2% | KM12 colon 36.1%

COc1cc(/C=C2\C(=O)Nc3cc(C)c(O)cc32)cc(OC)c1OC
active: MDA-MB-435 melanoma -34.5%
inactive: T-47D breast 39.2% | BT-549 breast 42.3% | SW-620 colon 55.1% | MCF7 breast 25.7% | HCT-116 colon 56.8% | KM12 colon 21.9%
